# Experimental data: a collection of fitness landscapes (doi:10.1016/j.celrep.2020.107928)
# Whole data set: some 81,000 sequences, median “one-hybrid fitness for binding NBS DNA” near -0.1, cut for the highest 2% near 0.36. The entries come from a sample that favours the highest values as a whole.
# B1: Caulobacter ParB omega fusion; a variant is named by its letters at X, in order, B8GW30 (parent)
# chain: MESVVVGEPGMSEGRRGLGRGLSALLGEVDAAPAQAPGEQLGGSREAPIEILQRNPDQPRRTFREEDLEDLSNSIREKGVLQPILVRPSPDTAGEYQIVAGERAWRAAQRAGLKTVPIMVRELDDLAVLEIGIIENVQRADLNVLEEALSYKVLMEKFERTQENIAQTIGKSXSHVANXMRLLXLPDEVQSYLVSGELTAXHARAIAAAADPVALAKQIIEGGLSVRETEALARKAPNLSAGKSKGGRPPRVKDTDTQALESDLSSVLGLDVSIDHRGSTGTLTITYATLEQLDDLCNRLTRGI
# Variants of: B1
# Assay: one-hybrid fitness for binding NBS DNA (the Noc-binding site; scaled: cognate 1, non-cognate 0); higher = stronger binding
# Conditions: with NBS DNA site
# Outline: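 Bacterial one-hybrid selection in E. coli USO rpoZ- hisB- pyrF- with a HIS3 reporter carrying the site 19 bp from the promoter, screening Caulobacter ParB libraries with four specificity codons randomised (NNS). Cells grew 48 hours at 37°C on M9-minus-histidine plus 0.1 mM IPTG and 5 mM 3-AT. Plasmids before and after selection were Illumina-sequenced, three replicate libraries pooled, and variants under 10 reads dropped. Fitness is the log change in variant-to-wild-type read ratio, rescaled to cognate 1, non-cognate 0.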
row,Variant,one-hybrid fitness for binding NBS DNA
1,QAQP,≤ 0.2
2,QIQN,≤ 0.2
3,QSQR,0.535
4,QSQN,≤ 0.2
5,QAQR,0.506
6,QIQD,≤ 0.2
7,QSQH,0.246
8,QTQR,0.757
9,QTQD,≤ 0.2
10,QIQR,0.39
11,QAQN,≤ 0.2
12,QTQH,0.346
13,SVRD,≤ 0.2
14,NSML,≤ 0.2
15,LLKM,≤ 0.2
16,MPSK,≤ 0.2
17,KHMV,≤ 0.2
18,QHQD,≤ 0.2
19,QGQR,≤ 0.2
20,QHQR,0.523
21,QKQN,≤ 0.2
22,QKQG,≤ 0.2
23,QDQR,≤ 0.2
24,QKQR,0.67

row,Variant,one-hybrid fitness for binding NBS DNA
1,QPQR,≤ 0.2
2,QCQR,0.612
3,YKRT,≤ 0.2
4,SATK,≤ 0.2
5,TSAP,≤ 0.2
6,DITY,≤ 0.2
7,QYQT,0.446
8,QYQM,≤ 0.2
9,QYQG,≤ 0.2
10,QYQP,≤ 0.2
11,QYQS,0.373
12,QYQY,≤ 0.2
13,QHTQ,≤ 0.2
14,IKPC,≤ 0.2
15,QEEP,≤ 0.2
16,QTAE,≤ 0.2
17,AHII,≤ 0.2
18,QTLG,≤ 0.2
19,QMKC,0.383
20,QKKC,0.385
21,QSVC,≤ 0.2
22,QLKC,0.304
23,QRKC,0.507
24,QKIC,≤ 0.2

row,Variant,one-hybrid fitness for binding NBS DNA
1,QRVC,0.314
2,QSKC,0.367
3,QMNC,≤ 0.2
4,QMVC,≤ 0.2
5,QKVC,≤ 0.2
6,QRIC,0.303
7,HLMG,≤ 0.2
8,TSYM,≤ 0.2
9,HDED,≤ 0.2
10,PFKY,≤ 0.2
11,LLIF,≤ 0.2
12,QCLE,≤ 0.2
13,HMAT,≤ 0.2
14,CQKM,≤ 0.2
15,RIAG,≤ 0.2
16,QTKC,0.53
17,QHKC,0.367
18,QCKC,0.452
19,QHYC,≤ 0.2
20,QAKC,0.349
21,QTVC,≤ 0.2
22,QPKC,≤ 0.2
23,QTPC,≤ 0.2
24,QHVC,≤ 0.2

row,Variant,one-hybrid fitness for binding NBS DNA
1,KAAT,≤ 0.2
2,GLAF,≤ 0.2
3,PDTG,≤ 0.2
4,GSLV,≤ 0.2
5,QKHC,≤ 0.2
6,QKIT,0.363
7,QKYT,0.511
8,QKHM,≤ 0.2
9,QKHT,0.549
10,QKCC,≤ 0.2
11,QKCT,0.475
12,QAWT,0.297
13,QKPT,0.306
14,QKWT,0.454
15,QKCY,≤ 0.2
16,QKWG,≤ 0.2
17,SRNN,≤ 0.2
18,GDKC,≤ 0.2
19,RTGY,≤ 0.2
20,ARHT,≤ 0.2
21,RTFI,≤ 0.2
22,IIAL,≤ 0.2
23,HVSG,≤ 0.2
24,PVMQ,≤ 0.2

row,Variant,one-hybrid fitness for binding NBS DNA
1,YSMW,≤ 0.2
2,LTAH,≤ 0.2
3,AHPT,≤ 0.2
4,QKGT,0.566
5,QKGM,≤ 0.2
6,QKRT,0.757
7,DKRT,≤ 0.2
8,NKRT,≤ 0.2
9,QKSG,≤ 0.2
10,QKST,0.526
11,QKLY,≤ 0.2
12,QKGG,≤ 0.2
13,QKSM,≤ 0.2
14,QKLT,0.464
15,TSRY,≤ 0.2
16,RQHL,≤ 0.2
17,HCVL,≤ 0.2
18,SCSP,≤ 0.2
19,SVIR,≤ 0.2
20,DSRA,≤ 0.2
21,DIFG,≤ 0.2
22,WLHF,≤ 0.2
23,EQLL,≤ 0.2
24,LLDV,≤ 0.2

row,Variant,one-hybrid fitness for binding NBS DNA
1,GYFR,≤ 0.2
2,QKDT,0.401
3,QKNN,0.203
4,QKND,≤ 0.2
5,QKNT,0.639
6,GYDR,≤ 0.2
7,FATT,≤ 0.2
8,GEDG,≤ 0.2
9,RAGG,≤ 0.2
10,RPGT,≤ 0.2
11,RHGT,0.344
12,RSGT,0.425
13,RIGT,0.403
14,RAGT,0.443
15,RAGF,≤ 0.2
16,RIGQ,≤ 0.2
17,RFGT,≤ 0.2
18,RNGT,≤ 0.2
19,RCGT,0.462
20,CETT,≤ 0.2
21,LWGM,≤ 0.2
22,HAAD,≤ 0.2
23,HAFN,≤ 0.2
24,VLQG,≤ 0.2

row,Variant,one-hybrid fitness for binding NBS DNA
1,QPVT,0.269
2,QKKT,0.774
3,DKKT,≤ 0.2
4,QKVG,≤ 0.2
5,QCVT,0.428
6,QKVT,0.44
7,QGVT,≤ 0.2
8,CKVS,≤ 0.2
9,ENAK,≤ 0.2
10,LWKN,≤ 0.2
11,VVCT,≤ 0.2
12,GSCC,≤ 0.2
13,HRFR,≤ 0.2
14,RRDP,≤ 0.2
15,RRNS,0.678
16,RRDS,0.58
17,RRNF,0.281
18,RRDD,≤ 0.2
19,RRNC,0.343
20,ADSL,≤ 0.2
21,MLMV,≤ 0.2
22,CATV,≤ 0.2
23,SVNP,≤ 0.2
24,VMPY,≤ 0.2

row,Variant,one-hybrid fitness for binding NBS DNA
1,MHHD,≤ 0.2
2,QCLH,≤ 0.2
3,QRLS,0.603
4,QRLN,0.308
5,QRLP,≤ 0.2
6,QRLD,≤ 0.2
7,QRLH,0.453
8,LGRE,≤ 0.2
9,ACPI,≤ 0.2
10,REGM,≤ 0.2
11,TASA,≤ 0.2
12,RQND,≤ 0.2
13,RQRR,0.717
14,RQSR,0.474
15,RQSD,≤ 0.2
16,RQQD,≤ 0.2
17,RQWR,0.244
18,RQPR,≤ 0.2
19,RQDR,≤ 0.2
20,RQQP,≤ 0.2
21,RQQS,0.429
22,RQNR,0.559
23,RQSH,≤ 0.2
24,ARKV,≤ 0.2

row,Variant,one-hybrid fitness for binding NBS DNA
1,NQVL,≤ 0.2
2,FWRE,≤ 0.2
3,DFAH,≤ 0.2
4,PFPI,≤ 0.2
5,KFHC,≤ 0.2
6,LPAH,≤ 0.2
7,KTKA,≤ 0.2
8,EELL,≤ 0.2
9,PSMT,≤ 0.2
10,RQYR,0.368
11,RQQT,0.441
12,RQLR,0.359
13,RQHR,0.476
14,RQHH,≤ 0.2
15,RQQG,≤ 0.2
16,RQHD,≤ 0.2
17,RQGP,≤ 0.2
18,RQGN,≤ 0.2
19,RQGS,0.408
20,RQIR,≤ 0.2
21,RQQK,≤ 0.2
22,CNHR,≤ 0.2
23,SRDF,≤ 0.2
24,GICT,≤ 0.2

row,Variant,one-hybrid fitness for binding NBS DNA
1,HHHV,≤ 0.2
2,ISLV,≤ 0.2
3,PQPQ,≤ 0.2
4,SHQT,≤ 0.2
5,RQGD,≤ 0.2
6,RQGR,0.447
7,RQKR,0.752
8,RQQR,0.475
9,RQVR,0.258
10,RQQN,≤ 0.2
11,RQQH,≤ 0.2
12,RQAP,≤ 0.2
13,RQGH,≤ 0.2
14,RQKG,≤ 0.2
15,RQAR,0.427
16,RQFR,0.262
17,IAMG,≤ 0.2
18,HHPA,≤ 0.2
19,HPHL,≤ 0.2
20,TLMC,≤ 0.2
21,PVFR,≤ 0.2
22,FHGR,≤ 0.2
23,QHHG,≤ 0.2
24,RYFG,≤ 0.2

row,Variant,one-hybrid fitness for binding NBS DNA
1,RQRS,0.6
2,RQCN,≤ 0.2
3,RQHN,≤ 0.2
4,RQHS,0.468
5,RQCS,0.278
6,RQRN,0.221
7,RQYS,0.322
8,RQHP,≤ 0.2
9,RQCR,0.394
10,TYVN,≤ 0.2
11,IGSF,≤ 0.2
12,FTRC,≤ 0.2
13,PRTW,≤ 0.2
14,QTHD,≤ 0.2
15,QTHN,0.297
16,QTHS,0.585
17,QSHY,0.201
18,QTHP,≤ 0.2
19,QTHF,≤ 0.2
20,QTHH,0.44
21,QTHY,0.384
22,YMSF,≤ 0.2
23,HSWC,≤ 0.2
24,ATGK,≤ 0.2

row,Variant,one-hybrid fitness for binding NBS DNA
1,YNLW,≤ 0.2
2,DVCT,≤ 0.2
3,DEDT,≤ 0.2
4,PSQV,≤ 0.2
5,DYHC,≤ 0.2
6,RKWK,≤ 0.2
7,AQNL,≤ 0.2
8,RRHP,≤ 0.2
9,RRHH,0.525
10,RRHN,0.331
11,RRHK,0.267
12,RRHS,0.681
13,RRHD,≤ 0.2
14,VSMF,≤ 0.2
15,PDIW,≤ 0.2
16,QRCA,0.609
17,QRMA,0.549
18,QRWA,0.432
19,QACA,≤ 0.2
20,QSTA,0.219
21,QSMA,≤ 0.2
22,QRTA,0.6
23,QSWA,≤ 0.2
24,QIWA,≤ 0.2

row,Variant,one-hybrid fitness for binding NBS DNA
1,QCMA,0.303
2,QHCA,≤ 0.2
3,QITA,≤ 0.2
4,FHAS,≤ 0.2
5,ENIG,≤ 0.2
6,LRKN,≤ 0.2
7,PCWT,≤ 0.2
8,QWRA,≤ 0.2
9,QRIA,0.436
10,QRLA,0.547
11,QSSA,≤ 0.2
12,QRRA,0.674
13,QRPA,0.207
14,QPSA,≤ 0.2
15,QSLA,≤ 0.2
16,QCIA,0.25
17,DRRA,≤ 0.2
18,QCLA,0.304
19,QRSA,0.566
